In the library only some 1.2% were active in any assay of this set; here they are far more common.
NCOA3 inh: inhibits human SRC3 coactivator; HEK293 GAL4-SRC3 luciferase reporter, luminescence; AID 588352; 0.17% of 360,000 active; Q9Y6Q9; inhibition, % at 3.6 µM;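 active = inhibition above a per-campaign cutoff, the mean of all compounds plus 3 SD, cut at about 60% in these data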;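 note: higher means less SRC3-driven luciferase light from the GAL4 reporter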
NR5A2 inv ag: NR5A2 inverse agonism in reporter assay | O00482 | HEK293T StAR-luciferase reporter, LRH-1 transfected, 24 h | inhibition, % at 3.6 µM | 0.13% of 360,000 active | AID 602396;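 active = inhibition above the mean inhibition of all tested compounds plus 3 SD, cut at about 73% in these data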
Target sequence (O00482 whole entry, looked up): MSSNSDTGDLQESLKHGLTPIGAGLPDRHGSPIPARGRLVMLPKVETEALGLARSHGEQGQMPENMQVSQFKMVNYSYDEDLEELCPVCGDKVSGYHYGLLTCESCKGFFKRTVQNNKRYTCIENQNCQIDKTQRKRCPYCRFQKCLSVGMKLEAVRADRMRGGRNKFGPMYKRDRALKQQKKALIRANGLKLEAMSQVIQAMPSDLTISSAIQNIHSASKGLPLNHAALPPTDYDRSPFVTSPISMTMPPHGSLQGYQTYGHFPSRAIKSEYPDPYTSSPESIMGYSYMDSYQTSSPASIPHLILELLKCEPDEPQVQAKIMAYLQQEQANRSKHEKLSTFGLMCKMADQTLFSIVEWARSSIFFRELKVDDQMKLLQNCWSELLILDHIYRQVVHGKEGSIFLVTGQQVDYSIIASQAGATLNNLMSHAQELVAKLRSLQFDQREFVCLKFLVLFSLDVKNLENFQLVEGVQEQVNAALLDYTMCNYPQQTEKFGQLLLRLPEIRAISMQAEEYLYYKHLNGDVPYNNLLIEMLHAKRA
SRC1 inh: inhibitors of human steroid receptor coactivator 1 (SRC1); HEK293 GAL4-SRC1 luciferase reporter, luminescence; inhibition, % at 3.6 µM; 0.12% of 360,000 active; AID 588354;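 active = inhibition above the campaign mean plus 3 SD, with each screening campaign given its own cutoff, cut at about 60% in these data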
Efflux pump mplx: inhibitors of Candida antifungal efflux pumps expressed in yeast; S. cerevisiae Candida pump triplex, Nile Red efflux; inhibition, % at 10 µM; 0.44% of 330,000 active;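 active = plate passing quality check with inhibition over a set limit, or well fluorescence over plate mean plus 4 SD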;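 note: Nile Red retained in pooled yeast measured as flow cytometry median fluorescence; higher means more Nile Red kept so more efflux inhibition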
SRC2 inh: human SRC2 (NCOA2) inhibition; HEK293 GAL4-SRC2 luciferase reporter, luminescence; 0.17% of 370,000 active; AID 651957; Q15596; inhibition, % at 9 µM;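 active = inhibition above the mean inhibition of all tested compounds plus 3 SD, set per campaign, cut at about 52% in these data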
NR2F2 inh: NR2F2 (human) inhibition, primary screen; HEK293T NGFI-A luciferase reporter, luminescence; 0.7% of 370,000 active; inhibition, % at 8.6 µM; AID 686940; P24468;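 active = inhibition above a per-plate cutoff, mean inhibition of test wells between control levels plus 3 SD, cut at about 38% in these data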;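 note: cells cotransfected with COUP-TFII expression vector driving the NGFI-A reporter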
Yeast cmpd fluor: flagged as fluorescent in efflux inhibitor counter-screen. fluorescence ratio to DMSO, % at 10 µM. shares compounds with Efflux pump mplx. 4% of 1,700 active. AID 588517. S. cerevisiae AD/pABC3, compound fluorescence, flow cytometry;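 active = fluorescence ratio to DMSO above its plate's cutoff, the plate mean ratio plus 5 SD, cut at about 210% in these data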;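 note: unstained yeast with no Nile Red so the signal is compound autofluorescence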
Mdr1 pump inh: inhibitors of Candida albicans Mdr1 efflux pump; shares compounds with Efflux pump mplx; S. cerevisiae AD/CaMDR1, Nile Red efflux, flow cytometry; inhibition, % at 10 µM; 1% of 1,700 active; AID 588518; in the data active = inhibition above about 26%;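 note: higher means more Nile Red retained so more efflux inhibition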
Cdr2 pump inh: inhibitors of Candida albicans Cdr2 efflux pump | shares compounds with Efflux pump mplx | S. cerevisiae AD/CaCDR2, Nile Red retention, flow cytometry | Nile Red retention ratio vs DMSO, % at 10 µM | 4% of 1,700 active | AID 588520; in the data active = Nile Red retention ratio vs DMSO above about 190%;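 note: higher ratio means more blocking of Cdr2 efflux of the dye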
Cdr1 pump inh: blocks the Candida albicans Cdr1 efflux pump in yeast. S. cerevisiae AD/CaCDR1, Nile Red efflux, flow cytometry. shares compounds with Efflux pump mplx. inhibition, % at 10 µM. AID 588522. 1% of 1,700 active;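 active = inhibition above the screen-wide mean plus twice its standard deviation, cut at about 32% in these data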
Of the large screens only hits and unclear results are named; the others gave an inactive call (follow-up assays come after a bar, where shown); ! = not active in a repeat.

CCCCCn1c(=O)[nH]c2cc(C(=O)NCc3ccc4c(c3)OCO4)ccc2c1=O	none
O=C(Cc1cc(=O)[nH][nH]1)N/N=C/c1cccc(Cl)c1Cl	Efflux pump mplx 19! | Yeast cmpd fluor inactive | Mdr1 pump inh inactive | Cdr2 pump inh inactive | Cdr1 pump inh inactive
COC(=O)Cc1ccc(NC(=O)c2ccc(NC(=O)c3ccco3)cc2)cc1	none
COc1ccc(C)cc1NC(=O)N1CCCc2ccccc21	none
COc1ccc(C(=O)NNC(=S)NC(=O)/C=C/c2cccs2)cc1	none
C[C@@]12C(=O)Nc3ccc(Br)cc3C(=O)N1[C@H]1c3cc(Cl)ccc3OC[C@@H]1[C@@H]2c1ccccc1	none (no result: SRC2 inh, NR2F2 inh)
CC(=O)N1c2c(cc(Br)cc2S(=O)(=O)N2CCN(c3ccccn3)CC2)CC1C (centres undefined)	none
CCOC(=O)C1CCCCN1S(=O)(=O)c1ccc2c(c1)CC(C)N2C(=O)C1CCC1 (centres undefined)	none | Yeast cmpd fluor inactive | Mdr1 pump inh inactive | Cdr2 pump inh inactive | Cdr1 pump inh inactive
COc1ccc(OC)c(N(CC(=O)NCCSCc2ccco2)S(=O)(=O)c2ccccc2)c1	none
O=C(CCN1C(=O)[C@@H]2Cc3ccccc3CN2C1=O)NCc1ccccc1Cl	none
COc1ccc(CN2CCN(S(=O)(=O)c3ccc(NC(C)=O)cc3)CC2)cc1OC	none
COc1cc(CN2C(=O)C(C)ON=C2c2cccs2)cc(OC)c1 (centres undefined)	none (no result: Efflux pump mplx)
Cc1nc(SCc2ccc([N+](=O)[O-])cc2)n[nH]1	none
Cc1noc(C)c1S(=O)(=O)Nc1ccc(C(=O)N2CCN(c3cccc(Cl)c3)CC2)cc1	none
CN1CCN(c2ccc(C(=O)c3ccc(Br)cc3)cc2[N+](=O)[O-])CC1	Efflux pump mplx 33 | Yeast cmpd fluor inactive | Mdr1 pump inh inactive | Cdr2 pump inh inactive | Cdr1 pump inh inactive
CCOc1cc(C(=S)N2CCOCC2)ccc1OS(=O)(=O)c1ccc(OC)cc1	none
O=C(COC(=O)c1cc(S(=O)(=O)N2CCOCC2)ccc1F)Nc1ccc2c(c1)OCO2	none
COc1ccccc1-c1nnc(NC(=O)C2CCCN2S(=O)(=O)c2cccs2)o1 (centres undefined)	none (no result: Efflux pump mplx)
COc1ccc(Cn2c(=O)c3[nH]cnc3n(-c3ccccc3C)c2=O)cc1	Efflux pump mplx 0.8 | Yeast cmpd fluor inactive | Mdr1 pump inh inactive | Cdr2 pump inh inactive | Cdr1 pump inh inactive
Cc1ccc(NC2=C/C(=N/S(=O)(=O)c3cccs3)c3ccccc3C2=O)cc1C	none
COc1cccc(-c2sc3ccc(OC)cc3c2-c2ccc(OCCN(C)C)cc2)c1	Efflux pump mplx 187 | Yeast cmpd fluor inactive | Mdr1 pump inh inactive | Cdr2 pump inh 228 | Cdr1 pump inh inactive
O=C(CNC(=O)c1ccccc1F)NCCN1C(=O)S/C(=C\c2ccc3c(c2)OCO3)C1=O	none
O=C1C(=O)N(CC2CCCO2)C(c2ccccc2[N+](=O)[O-])/C1=C(/O)c1ccccc1 (centres undefined)	Efflux pump mplx 1.4 | Yeast cmpd fluor inactive | Mdr1 pump inh inactive | Cdr2 pump inh inactive | Cdr1 pump inh inactive
Cc1ccc(NC(=O)Cn2cc(C(=O)C3CC3)c3ccccc32)c(C)c1	none
N#Cc1ccc(OCC(=O)N2CCN(c3ccc(C(F)(F)F)cn3)CC2)cc1	Efflux pump mplx 0.8 | Yeast cmpd fluor inactive | Mdr1 pump inh inactive | Cdr2 pump inh inactive | Cdr1 pump inh inactive
O=C(Nc1cccc2ccccc12)c1cn(-c2ccccc2)nc1-c1cccs1	Efflux pump mplx 9.0 (no result: SRC2 inh, NR2F2 inh) | Yeast cmpd fluor inactive | Mdr1 pump inh inactive | Cdr2 pump inh inactive | Cdr1 pump inh inactive
COc1ccc(/C=C2\SC(=Nc3ccccc3OC)NC2=O)cc1	none
Cc1ccc(S(=O)(=O)Nc2cc(C(C(=O)OC(C)C)C(=O)C(F)(F)F)c(O)c3ccccc23)c(C)c1 (centres undefined)	Efflux pump mplx 12.6 | Yeast cmpd fluor inactive | Mdr1 pump inh inactive | Cdr2 pump inh inactive | Cdr1 pump inh inactive
O=C(O)CNS(=O)(=O)c1ccc2c3c(cccc13)C(=O)N2	Efflux pump mplx 0.7 | Yeast cmpd fluor inactive | Mdr1 pump inh inactive | Cdr2 pump inh inactive | Cdr1 pump inh inactive
CCc1ccc(N=C2NC(=O)/C(=C/c3cc(OC)c(O)c(OC)c3)S2)cc1	Efflux pump mplx 0.5 | Yeast cmpd fluor inactive | Mdr1 pump inh inactive | Cdr2 pump inh inactive | Cdr1 pump inh inactive
Cc1nnc(SCc2ccc([N+](=O)[O-])cc2)o1	Efflux pump mplx 1.0 | Yeast cmpd fluor inactive | Mdr1 pump inh inactive | Cdr2 pump inh inactive | Cdr1 pump inh inactive
COCCNC(=O)CSc1nc2cc(OC)c(OC)cc2c(=O)n1Cc1ccc(OC)cc1	none
CCOC(=O)c1c(-c2ccc(-c3ccccc3)cc2)csc1NC(=O)CNCCN(C)C	Efflux pump mplx 2.6 | Yeast cmpd fluor inactive | Mdr1 pump inh inactive | Cdr2 pump inh inactive | Cdr1 pump inh inactive
OCCN=C1CCCc2c1[nH]c1ccc(Cl)cc21	Efflux pump mplx 0.6 | Yeast cmpd fluor inactive | Mdr1 pump inh inactive | Cdr2 pump inh inactive | Cdr1 pump inh inactive
O=C(NCc1cccs1)C1Cc2c(-c3ccccc3Oc3ccccc3)ccnc2O1 (centres undefined)	none (no result: Efflux pump mplx)
CN(C)/C(CN1CCN(C=O)CC1)=C1\N=C(c2ccccc2)OC1=O	Efflux pump mplx 0.5 | Yeast cmpd fluor inactive | Mdr1 pump inh inactive | Cdr2 pump inh inactive | Cdr1 pump inh inactive
COc1ccc2noc3c2c1C(=O)c1ccccc1-3	Efflux pump mplx 0.9 | Yeast cmpd fluor inactive | Mdr1 pump inh inactive | Cdr2 pump inh 197 | Cdr1 pump inh inactive
COc1ccc(OCC(=O)Nc2ccc(C(=O)Nc3ccccc3C(=O)O)cc2)cc1	none
COc1ccc(-c2nc3ccccc3c(=O)n2CCOc2ccccc2C)cc1	Efflux pump mplx 0.8 | Yeast cmpd fluor inactive | Mdr1 pump inh inactive | Cdr2 pump inh inactive | Cdr1 pump inh inactive
COc1ccccc1-c1nc(-c2ccccn2)no1	none
CCN(CC)c1ccc(/C=C2\C(=O)c3ccc(C(=O)O)cc3C2=O)cc1	Efflux pump mplx 5.8 | Yeast cmpd fluor 208 | Mdr1 pump inh inactive | Cdr2 pump inh 668 | Cdr1 pump inh inactive
